Laboratory results published in the supplement of paper PMC7411054.
Structures can show the parent of a compound that is named as a salt.

Key:
Test in all cases: phenotypically active (imaging signature differs from DMSO and reproducible) at any of 0.3-9 uM (binary (1 = active, 0 = inactive)); higher = active
Settings in all cases: treatment time: 24 h
[1] = system: A549-ACTB-RAB5A
Procedure, shortened: (§1)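 Two criteria together defined phenotypic activity: deviation and reproducibility. Deviation meant ≥3 of 4 wells beyond the 95th percentile of Euclidean distances in solvent control wells, and reproducibility meant a median replicate Pearson correlation above the 95th percentile of non-replicates. Wells had been treated for 24 h at 0.3, 1, 3 or 9 µM in fifteen gene-edited A549, HepG2 and WPMY1 reporter lines before live imaging.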

[2] = system: A549-CANX-COX4
Procedure, shortened: as §1

[3] = system: A549-GM130-SQSTM1
Procedure, shortened: as §1

[4] = system: A549-TP53BP1-CLTA
Procedure, shortened: as §1

[5] = system: A549-TUBA1B-RELA
Procedure, shortened: as §1

[6] = system: HepG2-ACTB-RAB5A
Procedure, shortened: as §1

[7] = system: HepG2-CANX-COX4
Procedure, shortened: as §1

[8] = system: HepG2-GM130-SQSTM1
Procedure, shortened: as §1

[9] = system: HepG2-TP53BP1-CLTA
Procedure, shortened: as §1

[10] = system: HepG2-TUBA1B-RELA
Procedure, shortened: as §1

[11] = system: WPMY1-ACTB-RAB5A
Procedure, shortened: as §1

[12] = system: WPMY1-CANX-COX4
Procedure, shortened: as §1

[13] = system: WPMY1-GM130-SQSTM1
Procedure, shortened: as §1

[14] = system: WPMY1-TP53BP1-CLTA
Procedure, shortened: as §1

[15] = system: WPMY1-TUBA1B-RELA
Procedure, shortened: as §1

Measured: phenotypically active

CC(=O)NCCCS(=O)(=O)O [acamprosate]
inactive: [1] 0 | [2] 0 | [3] 0 | [4] 0 | [5] 0 | [6] 0 | [7] 0 | [8] 0 | [9] 0 | [10] 0 | [11] 0 | [12] 0 | [13] 0 | [14] 0 | [15] 0

CN(C(=O)CCCOc1ccc2[nH]c(=O)ccc2c1)C1CCCCC1 [Cilostamide]
inactive: [1] 0 | [2] 0 | [3] 0 | [4] 0 | [5] 0 | [6] 0 | [7] 0 | [8] 0 | [9] 0 | [10] 0 | [11] 0 | [12] 0 | [13] 0 | [14] 0 | [15] 0

CC(C)N(CCC(=O)c1ccc2ccccc2c1)Cc1ccccc1
inactive: [1] 0 | [2] 0 | [3] 0 | [4] 0 | [5] 0 | [6] 0 | [7] 0 | [8] 0 | [9] 0 | [10] 0 | [11] 0 | [12] 0 | [13] 0 | [14] 0 | [15] 0

COc1cc2c(cc1OC)C(=O)C(CC1CCN(Cc3ccccc3)CC1)C2 (stereo not given) [donepezil]
inactive: [1] 0 | [2] 0 | [3] 0 | [4] 0 | [5] 0 | [6] 0 | [7] 0 | [8] 0 | [9] 0 | [10] 0 | [11] 0 | [12] 0 | [13] 0 | [14] 0 | [15] 0

C#C[C@]1(O)CC[C@H]2[C@@H]3CCC4=CCCC[C@@H]4[C@H]3C(=C)C[C@@]21CC [desogestrel]
inactive: [1] 0 | [2] 0 | [3] 0 | [4] 0 | [5] 0 | [6] 0 | [7] 0 | [8] 0 | [9] 0 | [10] 0 | [11] 0 | [12] 0 | [13] 0 | [14] 0 | [15] 0

O=C1CCc2cc(OCCCCc3nnnn3C3CCCCC3)ccc2N1 [Cilostazol]
inactive: [1] 0 | [2] 0 | [3] 0 | [4] 0 | [5] 0 | [6] 0 | [7] 0 | [8] 0 | [9] 0 | [10] 0 | [11] 0 | [12] 0 | [13] 0 | [14] 0 | [15] 0

CN(CCOc1ccc(C[C@H](Nc2ccccc2C(=O)c2ccccc2)C(=O)O)cc1)c1ccccn1 [GW 1929 hydrochloride]
inactive: [1] 0 | [2] 0 | [3] 0 | [4] 0 | [5] 0 | [6] 0 | [7] 0 | [8] 0 | [9] 0 | [10] 0 | [11] 0 | [12] 0 | [13] 0 | [14] 0 | [15] 0

O=C1NCCCC1C(=O)NCCc1c[nH]c2ccc(O)cc12 (stereo not given)
inactive: [1] 0 | [2] 0 | [3] 0 | [4] 0 | [5] 0 | [6] 0 | [7] 0 | [8] 0 | [9] 0 | [10] 0 | [11] 0 | [12] 0 | [13] 0 | [14] 0 | [15] 0

Nc1ccc(C(=O)O)c(O)c1 [aminosalicylate]
inactive: [1] 0 | [2] 0 | [3] 0 | [4] 0 | [5] 0 | [6] 0 | [7] 0 | [8] 0 | [9] 0 | [10] 0 | [11] 0 | [12] 0 | [13] 0 | [14] 0 | [15] 0

NCCNS(=O)(=O)c1ccc(Cl)c2ccncc12 [CKI 7 dihydrochloride]
inactive: [1] 0 | [2] 0 | [3] 0 | [4] 0 | [5] 0 | [6] 0 | [7] 0 | [8] 0 | [9] 0 | [10] 0 | [11] 0 | [12] 0 | [13] 0 | [14] 0 | [15] 0

N[C@@H](CSC(c1ccccc1)(c1ccccc1)c1ccccc1)C(=O)O [S-Trityl-L-cysteine]
inactive: [1] 0 | [2] 0 | [3] 0 | [4] 0 | [5] 0 | [6] 0 | [7] 0 | [8] 0 | [9] 0 | [10] 0 | [11] 0 | [12] 0 | [13] 0 | [14] 0 | [15] 0

COc1ccc([C@@H]2CC(=O)c3c(O)cc(O[C@@H]4O[C@H](CO[C@@H]5O[C@@H](C)[C@H](O)[C@@H](O)[C@H]5O)[C@@H](O)[C@H](O)[C@H]4O)cc3O2)cc1O [Hesperidin]
inactive: [1] 0 | [2] 0 | [3] 0 | [4] 0 | [5] 0 | [6] 0 | [7] 0 | [8] 0 | [9] 0 | [10] 0 | [11] 0 | [12] 0 | [13] 0 | [14] 0 | [15] 0

COc1ccc2c3c1O[C@H]1C[C@@H](O)C=C[C@@]31CCN(C)C2 [galantamine]
inactive: [1] 0 | [2] 0 | [3] 0 | [4] 0 | [5] 0 | [6] 0 | [7] 0 | [8] 0 | [9] 0 | [10] 0 | [11] 0 | [12] 0 | [13] 0 | [14] 0 | [15] 0

O=C(O)CCNC(=O)c1ccc(/N=N/c2ccc(O)c(C(=O)O)c2)cc1 [balsalazide]
inactive: [1] 0 | [2] 0 | [3] 0 | [4] 0 | [5] 0 | [6] 0 | [7] 0 | [8] 0 | [9] 0 | [10] 0 | [11] 0 | [12] 0 | [13] 0 | [14] 0 | [15] 0

O=C1N(c2ccccc2)c2ccccc2C1(Cc1ccncc1)Cc1ccncc1 [linopirdine]
inactive: [1] 0 | [2] 0 | [3] 0 | [4] 0 | [5] 0 | [6] 0 | [7] 0 | [8] 0 | [9] 0 | [10] 0 | [11] 0 | [12] 0 | [13] 0 | [14] 0 | [15] 0
